Compound activity from PubChem BioAssay.
LmPK inhibitor = qHTS Assay for Inhibitors of Leishmania Mexicana Pyruvate Kinase (LmPK); purified LmPK, Kinase-Glo ATP luminescence, 1 h; Potency, µM (top dose mostly 57.5 µM), inactives show at the top dose activity change, negative = inhibition, most hits filed as inhibitors; 290,000 compounds, 0.37% hits; AID 1721, 2009; also: potency is read from the fitted curve at half-maximal effect; % is scaled to controls: 0 for no effect and ±100 for the full control effect
Target sequence (Q27686 whole entry, looked up): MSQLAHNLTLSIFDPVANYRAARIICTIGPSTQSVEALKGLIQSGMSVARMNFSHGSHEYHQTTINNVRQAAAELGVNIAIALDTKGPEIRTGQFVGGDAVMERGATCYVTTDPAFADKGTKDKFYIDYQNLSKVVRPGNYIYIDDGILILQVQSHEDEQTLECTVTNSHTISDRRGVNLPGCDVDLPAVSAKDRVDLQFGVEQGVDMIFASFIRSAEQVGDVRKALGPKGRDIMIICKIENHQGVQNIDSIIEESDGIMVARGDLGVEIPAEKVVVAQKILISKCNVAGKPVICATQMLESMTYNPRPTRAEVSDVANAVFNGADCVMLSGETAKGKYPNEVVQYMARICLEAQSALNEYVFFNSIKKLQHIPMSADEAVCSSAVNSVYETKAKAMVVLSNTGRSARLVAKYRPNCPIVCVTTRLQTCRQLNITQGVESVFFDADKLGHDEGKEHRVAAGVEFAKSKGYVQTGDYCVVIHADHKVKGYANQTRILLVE
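ATP generated from ADP (0.1 mM) and PEP (0.5 mM) by 0.1 nM LmPK over 1 h at room temperature (pH 7.2 imidazole buffer) was detected by coupled luciferase luminescence. Values were normalized to uninhibited and no-enzyme wells.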
Giardia FBPA inh = qHTS Assay for Inhibitors of Fructose-1,6-bisphosphate Aldolase from Giardia Lamblia | A8B2U2 | 290,000 compounds, 0.71% hits | purified Giardia FBPA | Potency, µM (series often up to 59.6 µM), for inactives: at the highest dose activity, negative = inhibition, most hits filed as inhibitors; also: potency is read from the fitted curve at half-maximal effect; % is scaled to controls: 0 for no effect and ±100 for the full control effect; nearly all actives have a fitted effect of over 55% in size
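Giardia FBPA (40 nM reagent) was preincubated 10 min at RT with compound (up to 57.5 uM final), then substrate plus GAPDH/TPI/NAD/arsenate coupling system with diaphorase/resazurin was added; resorufin fluorescence (525/598 nm) was read after 20 min.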
Sm TGR block = qHTS Assay for the Inhibitors of Schistosoma Mansoni Peroxiredoxins; Schistosoma mansoni thioredoxin glutathione reductase (TGR), Q962Y6; purified TGR, DTNB reduction, TNB absorbance 405 nm; Potency, µM (doses to about 114 µM), inactives show at the top dose activity change, negative = inhibition, usual class: inhibitors; 360,000 compounds, 3% hits; AID 485364, 2010; also: potency is read from the fitted curve at half-maximal effect; % is scaled to controls: 0 for no effect and ±100 for the full control effect; nearly all actives have a fitted effect of over 60% in size
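TGR 20 nM + NADPH 100 uM (dispensed conc.), cpd preinc 15 min RT; start with NADPH (500 uM addition) then DTNB (15 mM addition). Kinetic TNB absorbance, 405 nm filter. Four-parameter Hill fit across titration.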
Tb PYK inh = qHTS of Trypanosoma Brucei Inhibitors | pyruvate kinase (Trypanosoma brucei), Q57TT1 | TbPYK enzyme, Kinase-Glo Plus ATP luminescence, 45 min | Potency, µM (highest dose often 76.8 µM), without a hit: at the top dose activity, negative = inhibition, most hits filed as inhibitors | 410,000 compounds, 0.12% hits; also: potency is read from the fitted curve at half-maximal effect; % is scaled to controls: 0 for no effect and ±100 for the full control effect; nearly all actives have a fitted effect of over 50% in size
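Assay buffer: 50 mM TEA pH 7.2, 100 mM KCl, 10 mM MgCl2, 0.05% BSA, 0.01% Tween-20. Pyruvate kinase from T. brucei plus substrate met compound, then ADP (130 uM final). Luminescence was read post 45 min RT.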
Shiga inhibitor = A qHTS for Small Molecule Inhibitors of Shiga Toxin. Vero cells, Shiga toxin protein synthesis inhibition reporter. inhibition, % at 38.7 µM. 290,000 compounds, 9.2% hits; in the data active = inhibition mostly above about 28%, no sharp cut-off; inactive = mostly below about 43%; also: 0% is about no effect
Cycloheximide cs = Cycloheximide Counterscreen for Small Molecule Inhibitors of Shiga Toxin | cell reporter, cycloheximide protein synthesis inhibition counterscreen | max response, % | 300,000 compounds, 12% hits | AID 2314, 2010; in the data active = max response mostly above about 13%, no sharp cut-off; inactive = mostly below about 14%; also: read at 38.3 µM for the half of the compounds with a filed dose; 0% is about no effect
* hit, by the source's call; [ ] = dose if it differs, or a comment. This is one part of a sample in which hits are shown more often than they occur. Unless noted, calls follow the shape of the dose curve; as a rule, active = well fitted curve in the direction sought with a large enough effect; inconclusive = small, poorly fitted or top-dose-only effect, or another doubt; inactive = no such curve, though single readings can be large; an effect the other way counts as inactive or inconclusive.

For Cc1cc(C)c([N+](=O)[O-])cc1-c1ccc(/C=N/c2c(-c3ccco3)nc3ccccn23)o1 the results were LmPK inhibitor -22%, Giardia FBPA inh inconclusive, Sm TGR block 40µM*, Tb PYK inh -8%, Shiga inhibitor 3 and Cycloheximide cs -1.
Screening Cc1sc2c(c1C)C(=O)NC(c1cccc(O)c1)N2 (stereo not given) returned LmPK inhibitor 2%, Giardia FBPA inh -12%, Sm TGR block 0%, Shiga inhibitor 35 and Cycloheximide cs 27*.
For COc1ccc(-n2c(-c3ccc(C)cc3)n[nH]c2=S)cc1 the results were LmPK inhibitor inconclusive, Giardia FBPA inh 10%, Sm TGR block -7%, Tb PYK inh inconclusive, Shiga inhibitor -1 and Cycloheximide cs 0.
`CC(C)(CO)C(O)C(=O)NCCCC(=O)O` (stereo not given) gave Tb PYK inh 3%.
Screening N#C/C(=C\c1ccc(Sc2ccccc2)o1)c1nc2ccccc2[nH]1 returned LmPK inhibitor -7%, Giardia FBPA inh 2%, Sm TGR block -21%, Tb PYK inh -17%, Shiga inhibitor 127* and Cycloheximide cs 41*.
Screening N#C/C(=C\c1ccc(-c2ccccc2C(=O)O)o1)c1nc2ccccc2[nH]1 returned LmPK inhibitor -5%, Giardia FBPA inh 3%, Sm TGR block -28%, Tb PYK inh -16%, Shiga inhibitor -4 and Cycloheximide cs 12.
CN(C[C@H](Cc1ccccc1)N(C[C@H](c1ccccc1)N(CCc1ccccc1)N=O)N=O)N=O was read as LmPK inhibitor 7%, Giardia FBPA inh -2%, Sm TGR block 13µM*, Tb PYK inh -3%, Shiga inhibitor 1 and Cycloheximide cs -1.
N#C/C(=C\c1ccc([N+](=O)[O-])o1)c1nc2ccccc2[nH]1 was read as LmPK inhibitor 1%, Giardia FBPA inh -4%, Sm TGR block -31%, Tb PYK inh -6%, Shiga inhibitor 48 and Cycloheximide cs 17*.
`COc1cc(OC)cc(-c2n[nH]c(=S)n2-c2ccc3c(c2)OCO3)c1` gave LmPK inhibitor 5µM*, Giardia FBPA inh 13%, Sm TGR block -1%, Tb PYK inh inconclusive, Shiga inhibitor -5 and Cycloheximide cs -2.
`CN(C[C@H](c1ccccc1)N(C[C@H](Cc1ccccc1)N(CCc1ccccc1)N=O)N=O)N=O` gave LmPK inhibitor 0%, Giardia FBPA inh 0%, Sm TGR block inconclusive, Tb PYK inh 2%, Shiga inhibitor -9 and Cycloheximide cs -2.
Screening Oc1cccc(/C=N/c2c(-c3ccco3)nc3ccccn23)c1 returned LmPK inhibitor inconclusive, Giardia FBPA inh inconclusive, Sm TGR block 35µM*, Tb PYK inh -26%, Shiga inhibitor 18 and Cycloheximide cs 15.
`Cc1cccc(C(=O)Nc2cccc(C(=O)Nc3cc(C)ccn3)c2)c1` gave LmPK inhibitor -3%, Giardia FBPA inh 1%, Sm TGR block 7%, Tb PYK inh 0%, Shiga inhibitor 9 and Cycloheximide cs 8.5*.
Screening CCN(C(=O)Cc1cccs1)c1nnc(-c2cccnc2)s1 returned LmPK inhibitor 2%, Giardia FBPA inh -2%, Sm TGR block -6%, Tb PYK inh -4%, Shiga inhibitor 48* and Cycloheximide cs 28*.
Screening Cc1ccnc(NC(=O)c2cccc(NC(=O)Cc3ccccc3)c2)c1 returned LmPK inhibitor 0%, Giardia FBPA inh 3%, Sm TGR block 0%, Tb PYK inh 0%, Shiga inhibitor 41 and Cycloheximide cs 15*.
`O=C(CSc1nc2c([nH]c3ccccc32)c(=O)n1-c1ccccc1F)Nc1ccccc1C(F)(F)F` gave Sm TGR block 3% and Tb PYK inh 1%.
Screening COC(=O)C/C=C\[C@H](C)[C@H](CO)NS(=O)(=O)c1ccc(C)cc1 returned Giardia FBPA inh 5%[12.9 µM].
For COc1ccccc1-c1c(C)nn2c(N3CCN(c4ccc(Cl)cc4)CC3)cc(C)nc12 the results were Sm TGR block 3% and Tb PYK inh -2%.
